Assay outcomes (PubChem)
Fam108B counter = mouse Fam108B serine hydrolase inhibitors, primary screen, counter-screen for RBBP9 inhibitor project, biochemical, fluorescence polarization. recombinant Fam108B, FP-Rh probe fluorescence polarization. inhibition, % at 9.51 µM. 0.33% of 300,000 active;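 active = inhibition above the screen mean inhibition plus 3 SD, computed separately per campaign, cut at about 18% in these data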;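 note: inhibitors lower polarization as less probe binds the enzyme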
pPAFAH inh = pPAFAH enzyme inhibitors, primary screen, biochemical, fluorescence polarization, human | Platelet-activating factor acetylhydrolase (Homo sapiens), Q13093 | recombinant pPAFAH, FP-rhodamine probe fluorescence polarization | inhibition, % at 3.39 µM | 1.5% of 330,000 active | AID 463082, 2010;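 active = inhibition above the mean inhibition across the screen plus 3 SD, cut at about 25% in these data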;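 note: inhibitors block binding of the rhodamine activity-based probe so polarization drops; 0% = enzyme with DMSO and 100% = wells lacking pPAFAH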
PME-1 primary = PME-1 inhibitors via competitive probe labeling, primary screen, biochemical, fluorescence polarization, FP-Rh probe, HTS; 0.53% of 320,000 active; inhibition, % at 5.9 µM; Protein phosphatase methylesterase 1 (Homo sapiens), Q9Y570; AID 2130, 2009; recombinant PME-1;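 active = inhibition above the campaign mean of all compounds plus 3 SD, cut at about 26% in these data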;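 note: competitive labeling of PME-1 active site by serine hydrolase directed probe; 0% = PME-1 with DMSO and 100% = wells lacking PME-1 enzyme; inhibitors block probe labeling so polarization falls and inhibition rises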
GSTO1 counter = inhibitors of recombinant GSTO1, primary screen, counter-screen for RBBP9 inhibitor project, biochemical, fluorescence polarization; activity-based probe fluorescence polarization; inhibition, % at 5.96 µM; 1.1% of 300,000 active;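 active = inhibition above the campaign mean inhibition plus 3 SD, cut at about 35% in these data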;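 note: 0% = GSTO1-1 with DMSO and 100% = wells lacking GSTO1-1 enzyme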
PAD4 inh = human PAD4 inhibitors, primary screen, biochemical, fluorescence polarization, 1536-well format; Protein-arginine deiminase type-4 (Homo sapiens), Q9UM07; recombinant PAD4, RCA probe fluorescence polarization; inhibition, % at 6.36 µM; 0.41% of 330,000 active;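 active = percent inhibition above a cutoff equal to the mean of all tested compounds plus 3 SD, cut at about 15% in these data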;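 note: 0% = PAD4 with RCA probe and DMSO and 100% = probe without PAD4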
Target sequence (Q9UM07 whole entry, looked up): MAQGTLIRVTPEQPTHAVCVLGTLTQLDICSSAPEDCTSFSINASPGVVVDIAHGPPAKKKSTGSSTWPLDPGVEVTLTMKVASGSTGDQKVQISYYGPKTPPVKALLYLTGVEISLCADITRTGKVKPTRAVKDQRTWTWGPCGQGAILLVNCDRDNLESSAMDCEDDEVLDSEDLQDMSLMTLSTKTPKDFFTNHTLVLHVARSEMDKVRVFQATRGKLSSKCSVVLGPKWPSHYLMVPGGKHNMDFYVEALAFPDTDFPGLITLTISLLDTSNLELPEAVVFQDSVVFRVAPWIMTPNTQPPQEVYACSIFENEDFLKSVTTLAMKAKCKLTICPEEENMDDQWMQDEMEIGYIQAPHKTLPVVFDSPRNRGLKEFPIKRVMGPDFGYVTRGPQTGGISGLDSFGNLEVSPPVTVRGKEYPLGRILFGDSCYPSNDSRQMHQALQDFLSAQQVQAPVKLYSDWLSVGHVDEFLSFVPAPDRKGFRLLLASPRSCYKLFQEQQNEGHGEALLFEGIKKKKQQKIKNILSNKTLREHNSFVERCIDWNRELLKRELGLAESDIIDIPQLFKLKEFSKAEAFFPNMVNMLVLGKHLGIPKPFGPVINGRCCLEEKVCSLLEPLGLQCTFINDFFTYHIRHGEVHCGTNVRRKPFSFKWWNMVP
Numbers without * were called inactive; nt = not tested or not shown. Shown are actives, neighbours in structure and some others; about 2.3% of the full set was active somewhere.

SMILES	Fam108B counter	pPAFAH inh	PME-1 primary	GSTO1 counter	PAD4 inh
Cc1ccc(C)c(S(=O)(=O)N2CCCOC2CNC(=O)C(=O)NCc2ccc3c(c2)OCO3)c1 (centres undefined)	0	7	1	-4	-4
N=C1S/C(=C\c2ccco2)C(=O)N1c1ccc2c(c1)OCO2	6	31*	4	17	2
O=C(CCCc1nc(-c2ccccc2)no1)NC1CCCCC1	-1	2	-3	-1	1
COc1cccc(C(=S)N2CCOCC2)c1OS(=O)(=O)c1ccc(Cl)cc1	0	27*	-4	2	4
COc1ccc(S(=O)(=O)N2CCc3cc(OC)c(OC)cc3C2)cc1	2	-2	-7	6	1
CCN=c1scc(-c2ccco2)n1/N=C/c1ccc(O)cc1	4	2	16	-2	-1
Cc1[nH]n(-c2ccccc2)c(=S)c1C=Nc1cccc([N+](=O)[O-])c1	0	5	4	7	4
COc1ccc(C(=O)c2oc3ccc(OC)cc3c2N)cc1	9	14	33*	-4	-4
CCOC(=O)C1CCCN(C(=O)COc2ccc(S(=O)(=O)N(CC)c3ccccc3)cc2)C1 (centres undefined)	-5	34*	-1	-4	-11
Cc1nc2oc3c(NCc4ccccc4)ncnc3c2c2c1COC(C)(C)C2	0	27*	0	4	2
COCCN(C(=O)CCc1ccccc1OC)c1nnc(-c2cccnc2)s1	4	25*	3	2	6
COc1ccc(S(=O)(=O)N(C)C)cc1NC(=O)Cc1c[nH]c2ccccc12	-8	10	78*	9	-8
Cc1nnc2ccc(N3CCN(C(=O)c4ccccc4)CC3)nn12	1	2	-1	0	-4
Cc1ncc(CO)c(/C=N/NC(=S)Nc2ccc(Cl)c(Cl)c2)c1O	16	24	27*	-9	2
CCCC(=Nc1ccccc1)C1=C(O)C(C(=O)OC)C(C)(C)CC1=O (centres undefined)	0	2	2	1	-2
Cc1ccc(SCC(=O)OCC(=O)NCCc2ccccc2)cc1C	nt	30*	0	nt	4
N=C(CC1CC(=O)NC(=O)C1)C1=C(O)CCCC1=O	-2	-2	-4	-2	2
COc1ccc(OC)c(C2Nc3c(Cl)ccc(C(=O)O)c3C3C=CCC32)c1 (centres undefined)	4	25*	-2	20	-3
CCOc1cc(/C=C/c2ccc3cccc([N+](=O)[O-])c3n2)cc(Cl)c1O	16	17	27*	5	-4
COc1ccc(CCC(=O)Nc2ccc3c(c2)OCO3)cc1OC	-3	0	5	35*	-4
COc1ccc(CC(=O)Nc2ccc(F)c(F)c2F)cc1S(=O)(=O)N1CCOCC1	nt	-1	3	nt	-4
C[C@@H]1Cc2c(O)c(O)cc(O)c2C(=O)O1	1	9	-3	28	-3
COc1ccc(NS(=O)(=O)c2cccc(C(=O)NCc3cccnc3)c2)cc1	-2	27*	3	12	2
Cc1ccc(SCC(=O)OCC(=O)NCCc2ccccc2)cc1	nt	28*	-8	nt	-5
Cc1ccc(NC(=S)NNC(=S)Nc2cccc(C(F)(F)F)c2)cc1	12	8	25	38*	1
SMILES	Fam108B counter	pPAFAH inh	PME-1 primary	GSTO1 counter	PAD4 inh
N#C/C(=C(/O)c1ccc(Cl)cc1)c1nc2ccccc2[nH]1	0	4	-3	4	-4
Cc1ccc(-n2c(C)cc(/C=C3\SC(=O)NC3=O)c2C)cc1	-1	14	7	3	-3
CCN1CCN(c2ccc(Nc3ccnc4ccccc34)cc2)CC1	nt	9	6	nt	-1
Cc1cc(SCC(=O)N/N=C/c2ccc(O)c(O)c2)nc2ccccc12	2	27*	7	33	-1
C/C(=N/Nc1ccnc2cc(Cl)ccc12)c1ccc(O)cc1	10	14	33*	-8	0
CCOC(=O)c1c(C)[nH]c(N=Nc2ccc(C)cc2C)c1C	3	5	11	1	0
Cc1noc(/C=C/c2ccco2)c1S(=O)(=O)N1CCC(C(=O)N2CCc3ccccc3C2)CC1	0	30*	-17	-4	-8
O=c1[nH][nH]c(C(F)(F)F)c1C=Nc1ccccc1	2	1	4	7	-4
COc1cccc(NC(=O)CN(C)C(=O)c2cc(-c3cccc(Br)c3)nc3ccccc23)c1	-25	0	-34	-27	-5
Cc1ccc(C)n1-c1sc2c(c1C(=O)O)CCCC2	2	26*	2	7	-4
CN(C)c1ccc(/C=C(\C#N)C(=O)c2ccccc2)cc1	-3	2	-2	-7	0
CCCOc1ccc(C(=O)N/N=C/c2c[nH]c3ccc(Br)cc23)cc1	8	27*	22	-18	-4
O=c1nc(/C=C/c2cc([N+](=O)[O-])ccc2Cl)cc(C(F)(F)F)[nH]1	8	3	27*	12	5
COc1ccc(CCNC(=O)C2(C)CCC(=O)N2Cc2ccc(C)cc2)cc1OC (centres undefined)	0	1	-3	-1	1
FC(F)(F)c1ccccc1/C=N/Nc1ccccn1	-5	3	8	0	-3
C#CCOCCOCCOCCNc1nc(N2CCN(C(=O)Cn3cc(CC(C)O)nn3)CC2)nc(N2CCN(C(=O)[C@H](CCCCN)n3cc(CCC(=O)O)nn3)CC2)n1 (some centres undefined)	3	4	5	4	-4
S=C(Nc1ccc(Br)cc1Cl)N1CCN(c2ccccn2)CC1	1	7	-5	6	2
Cc1nn(CC(=O)NC2(C)CCS(=O)(=O)C2)c(C)c1S(=O)(=O)N(C)C (centres undefined)	nt	1	nt	nt	1
O=C(Nc1ccccc1C(=O)Nc1ccccc1)c1ccccc1F	-1	4	0	-7	0
COc1cccc(C(=O)NNC(=O)c2ccc(NS(=O)(=O)c3cccs3)cc2)c1OC	5	26*	-3	8	-2
O=C(O)CC(c1ccc(C(F)(F)F)cc1)N1Cc2ccccc2C1=O (centres undefined)	4	-1	-7	2	2
c1ccc(-c2csc3ncnc(NCC4COc5ccccc5O4)c23)cc1 (centres undefined)	1	34*	-3	-10	-7
O=c1cc(N2CCCCC2)c(-c2ccccc2)nn1Cc1c(Cl)cccc1Cl	-3	7	30*	2	1
CN(C)C(CNC(=O)c1ccc(S(=O)(=O)Nc2ccccc2)cc1)c1ccco1 (centres undefined)	4	29*	7	-1	2
COc1ccc(CNC(=O)CSc2nc3[nH]ncc3c(=O)n2-c2ccccc2Br)cc1	5	1	2	42*	-2
CSc1ccc(CN(C)C(=O)c2ccc(S(=O)(=O)Nc3ccccc3)cc2)cc1	1	32*	2	3	-1
CCC(C)NS(=O)(=O)c1ccc(OCC(=O)N2CCCC2)cc1 (centres undefined)	0	27*	-4	-3	-5
